Assay outcomes from PubChem.
The list is not random: actives were taken first. Their share in the collection is about 9.5%.
NS1 function inh: inhibitors of influenza NS1 protein function | Potency, µM (titrated, usually from 46.1 µM), inactives show top-dose activity, positive = more growth | actives 0.4% (n = 270,000); further: actives are rising curves; nearly all actives have a fitted effect of over 50% in size
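Read-out: OD600 growth recovery of NS1-expressing budding yeast. Cells grown overnight at 30C in -URA glucose medium, washed, resuspended and diluted 1:100 in 2% galactose assay medium, pH 6.0. Same strain lacking NS1 served as positive control.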
Pf growth 48h: P. falciparum growth inhibition at 48 hours (one generation); Potency, µM (series often up to 28.7 µM), for the others: top-dose activity change, negative = inhibition, actives largely listed as inhibitors; actives 5.9% (n = 310,000); P. falciparum luciferase growth in erythrocytes, 48 h; active means well fitted inhibition curve with a large enough effect; inconclusive means small, poorly fitted or top-dose-only effect, or another doubt; inactive means no such curve, though single readings can be large or run the other way; further: on the % scale 0 is the no-effect control and ±100 the full control effect
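Parasite viability was followed by luminescence of a genomically integrated firefly luciferase. Cultures held 0.1% parasitemia at 2% hematocrit (final), incubated under 5% CO2 at 37 C.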
SARS PLpro yeast: inhibitors of SARS-CoV papain-like protease in yeast; Potency, µM (highest dose often 32.9 µM), inactives show at the highest dose activity, positive = growth rescue, most hits filed as activators; S. cerevisiae expressing SARS-CoV PLpro, growth rescue; actives 0.19% (n = 330,000); AID 485353; further: 0% is about no effect; nearly all actives have a fitted effect of over 55% in size
RE007 growth inh: less growth of the S. pombe RE007 Vpr strain | S. pombe RE007 Vpr strain, BacTiter-Glo ATP luminescence, 24 h | Potency, µM (titrated, usually from 92.2 µM), for the others: at the top dose activity change, negative = less growth, usual class: inhibitors | actives 0.21% (n = 360,000); active means well fitted falling curve with a large enough effect; inconclusive means small, poorly fitted or top-dose-only effect; inactive means no such curve, though single readings can be large or run the other way; further: on the % scale 0 is the no-effect control and ±100 the full control effect; nearly all actives have a fitted effect of over 50% in size
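Fission yeast RE007 carrying one integrated HIV-1 vpr copy, seeded at OD 0.01 in PMG+AL medium with 23 nL pinned compound. Grown 24 h at 30 degrees; viability read by BacTiter-Glo luminescence after 5 min.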
Pf growth 96h: P. falciparum growth inhibition at 96 hours | P. falciparum luciferase reporter growth, 96 h | Potency, µM (highest dose often 28.7 µM), for the others: top-dose activity change, negative = inhibition, most hits filed as inhibitors | actives 6.9% (n = 320,000) | AID 504834; active means well fitted inhibition curve with a large enough effect; inconclusive means small, poorly fitted or top-dose-only effect, or another doubt; inactive means no such curve, though single readings can be large or run the other way; further: on the % scale 0 is the no-effect control and ±100 the full control effect
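Infected RBCs, 2% Hct / 0.05% parasitemia final; luciferase-reporter P. falciparum; cpd 96 h, 37 C, 5% CO2; luciferase detection reagent; luminescence.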
An asterisk follows results filed as active; ? = inconclusive; nt = no result given; [ ] = dose if it differs, or a comment. Unless noted, the call rests on the fitted dose curve. Potency means the concentration at half of the fitted maximal effect.

SMILES	NS1 function inh	Pf growth 48h	SARS PLpro yeast	RE007 growth inh	Pf growth 96h
COc1ccc(/C=C/C(=O)NC(=S)NNC(=O)c2ccco2)cc1	-9%	34%	-8%	8%	10µM*
Cc1ccc(S(=O)(=O)N2CCCCC2)cc1NC(=O)c1ccc(Br)o1	nt	7.4µM*	-2%	0%	?
CCn1cc(C(=O)NCCCN(C)c2ccccc2)c(=O)c2cc(S(=O)(=O)N(C)C)ccc21	-21%	?	6%	-16%	15µM*
COc1ccc(C(CCN(Cc2ccc(OC)c(OC)c2)C(C)=O)C(C)C)cc1 (configuration not stated)	-3%	?	-1%	14%	?
COc1cc(NC(=O)CN2C(=O)NC(C)(c3ccccc3)C2=O)c(C)cc1[N+](=O)[O-] (configuration not stated)	9%	?	29%	1%	12µM*
COc1ccc(NC(=O)c2ccco2)cc1NC(=O)c1ccco1	-14%	76%	-4%	2%	-9%
COc1cc(/C=C(\C#N)C(=O)NC2CCCCC2)ccc1OCc1ccc(C(=O)O)cc1	7%	6.6µM*	0%	2%	-9%
Cc1ccc2[nH]cc(C(=O)CN3CCN(C)CC3)c2c1	-2%	-5%	?	2%	?
CCC(=O)Nc1nc2ccccc2n1Cc1ccc(C)cc1	-18%	2.9µM*	13%	2%	0%
CCC(C)n1c(SCC(=O)NC2CCS(=O)(=O)C2)nc2ccccc2c1=O (configuration not stated)	nt	?	5%	1%	-29%
COc1cc(NC2CCCCC2O)c2nc(-c3ccc(Cl)cc3)ccc2c1 (configuration not stated)	20%	1.9µM*	-2%	9%	1.9µM*
O=C(CCS(=O)(=O)c1ccc(F)cc1)N1CCOCC1	3%	49%	-2%	21%	8%
CCOc1cc(N2CCOCC2)c(OCC)cc1NC(=O)c1cc(S(=O)(=O)N2CCOCC2)ccc1Cl	nt	?	1%	2%	?
c1ccc(-c2noc(-c3cccnc3)n2)cc1	-3%	179%	nt	-22%	12µM*
O=C(O)CNS(=O)(=O)c1ccc(F)cc1	-6%	10%	-1%	-3%	?
COc1ccc(C(=O)NCC(c2ccco2)N2CCCCC2)cc1S(=O)(=O)Nc1ccc(C)cc1 (configuration not stated)	nt	nt	nt	-12%	nt
O=C(NCCCCNC(=O)c1ccc(F)cc1)c1ccc(F)cc1	20%	3%	-3%	-7%	2.6µM*
CCC(C)NC(=O)CSc1nc2ccccc2c(=O)n1Cc1ccc(OC)cc1 (configuration not stated)	3%	nt	-4%	9%	1.7µM*
COc1ccc(-n2c(CCC(=O)O)ccc2-c2ccc(F)cc2)c(OC)c1	3%	19%	-1%	8%	33%
COc1cc(C(CCN2CCCC(C)C2)c2c(OC)cc(OC)c3c2OC(=O)CC3c2ccc(N(C)C)cc2)cc(OC)c1OC (configuration not stated)	-55%	9.3µM*	-1%	0%	10µM*
Cc1ccc(S(=O)(=O)Nc2c(C)n(C)n(-c3ccccc3)c2=O)cc1C(=O)OC(C)C(=O)c1ccccc1 (configuration not stated)	nt	nt	nt	7%	nt
COC(=O)c1ccccc1NC(=O)Cn1nnc(-c2ccc(OC)cc2)n1	3%	-18%	2%	-3%	0.59µM*
Fc1cnc(Cl)nc1NC1CCCCC1	-1%	24%	-2%	-17%	4.7µM*
CC(C)N(Cc1nc(-c2ccc(Cl)cc2)no1)C(=O)C(c1ccccc1)c1ccccc1	12%	nt	-15%	-2%	8.3µM*
O=C(NCCCN1CCCC1=O)c1ccc(NS(=O)(=O)c2ccccc2)cc1	nt	?	0%	-3%	?
SMILES	NS1 function inh	Pf growth 48h	SARS PLpro yeast	RE007 growth inh	Pf growth 96h
CCCCCCCCC(=O)N1C(C)CCC1C (configuration not stated)	nt	nt	nt	6%	nt
COc1ccc(OCc2nnc(SC(C)C(=O)Nc3ccc(N4CCOCC4)cc3)n2C)cc1 (configuration not stated)	nt	nt	nt	6%	nt
Cc1ncn(-c2ccccc2)c1-c1ccccc1	nt	?	-1%	-10%	66%
CC(C)(C)NC(=O)C(c1ccco1)N(Cc1ccc2c(c1)OCO2)C(=O)c1snc(C(N)=O)c1N (configuration not stated)	-8%	-21%	1%	-11%	9.3µM*
CC(=O)Nc1ccc(NC(=O)CSc2ccc(-c3ccc(-n4ccnc4)cc3)nn2)cc1	nt	-8%	-2%	-11%	11%
Cc1nc2cc(C(F)(F)F)ccc2n1C1CCN(Cc2nnnn2Cc2cccs2)CC1	-9%	9.3µM*	1%	-9%	-89%
COc1ccc(CN(C(=O)c2cccs2)C(C(=O)NC2CCCCC2)c2ccc3ncccc3c2)cc1 (configuration not stated)	-30%	?	-23%	-15%	10µM*
O=C(O)C(Cc1ccccc1)Cc1ccccc1	-6%	nt	nt	nt	nt
Cc1ccc2nc(NC(=O)C3CCCN(S(=O)(=O)c4cccc5nsnc45)C3)sc2c1 (configuration not stated)	9%	10µM*	-10%	-5%	?
Cc1ccc(C)c2[nH]c(=O)c(CCNC(=O)c3ccc(S(=O)(=O)N4CCCC4)cc3)cc12	9%	12µM*	1%	-1%	?
CC1(C)CN(c2ccccc2)N(Cc2ccc(F)cc2)C1=O	-6%	?	9%	-9%	-3%
O=C(O)c1cccc(N2CCCC2)c1	-8%	6%	3%	17%	9.3µM*
CCN(CC)C(=O)COc1ccc2c(-c3ccccc3)cc(=O)oc2c1	6%	?	-6%	-10%	184%
CN(CC1CCN(CCc2cccc(C(F)(F)F)c2)CC1)C(=O)c1ccc(F)cc1F	7%	?	-3%	8%	18%
Oc1c(Br)cc(Br)cc1/C=N/Nc1ccc(Cl)nn1	-1%	?	-7%	0%	?
COC(=O)c1ccccc1O	nt	-9%	nt	nt	-11%
O=C(C1=C[C@@H](c2ccc3c(c2)OCO3)C[C@@H](OCCCCO)O1)N1CCN(Cc2ccc3c(c2)OCO3)CC1	-10%	?	1%	0%	10µM*
CN(CC(=O)Nc1ccncc1)S(=O)(=O)c1ccc(Br)cc1	3%	nt	7%	-6%	?
COc1ccc(S(=O)(=O)N2CCOC2CNC(=O)C(=O)NCCc2ccc(S(N)(=O)=O)cc2)cc1 (configuration not stated)	7%	42%	-1%	-6%	?
CC1Nc2ncnc(N3CCc4ccccc4C3)c2N(Cc2ccc(Cl)cc2)C1=O (configuration not stated)	nt	13µM*	2%	-1%	5.2µM*
CC(Nc1nc(N2CCN(S(C)(=O)=O)CC2)nc2ccccc12)c1ccccc1 (configuration not stated)	-6%	7.4µM*	-13%	-10%	?
CCCCc1nnc(NC(=O)Cc2ccc(OC)c(S(=O)(=O)N3CCOCC3)c2)s1	nt	10µM*	-2%	-29%	?
CCCc1cc(NCCCn2ccnc2)n2nc(C)c(-c3ccccc3)c2n1	1%	?	0%	0%	0.41µM*
N=C(N)c1ccc(/C=C/c2ccc(C(=N)N)cc2O)cc1	-47%	1.1µM*	-1%	8%	0.076µM*
CCC(C)OC(=O)C[N+](C)(C)CCOC1CC2CCC1(C)C2(C)C (configuration not stated)	2%	0.93µM*	1%	-1%	36%
